# Reference: the supplement of paper PMC8728848
# About 410 targets per protein were measured; listed, in parts, are those with the strongest signals and a random draw of the rest.
# B1: GALT1 115 D492A (Arabidopsis thaliana), Q8L7F9 (protein)
# chain: DPMRGSHHHHHHGMASMTGGQQMGRDLYDDDDKSRLQKPYITAAASVVVTPNTTLPMEWLRITLPDFMKEARNTQEAISGDDIAVVSGLFVEQNVSKEEREPLLTWNRLESLVDNAQSLVNGVDAIKEAGIVWESLVSAVEAKKLVDVNENQTRKGKEELCPQFLSKMNATEADGSSLKLQIPCGLTQGSSITVIGIPDGLVGSFRIDLTGQPLPGEPDPPIIVHYNVRLLGDKSTEDPVIVQNSWTASQDWGAEERCPKFDPDMNKKVDDLDECNKMVGGEINRTSSTSLQSNTSRGVPVAREASKHEKYFPFKQGFLSVATLRVGTEGMQMTVDGKHITSFAFRDTLEPWLVSEIRITGDFRLISILASGLPTSEESEHVVDLEALKSPTLSPLRPLDLVIGVFSTANNFKRRMAVRRTWMQYDDVRSGRVAVRFFVGLHKSPLVNLELWNEARTYGDVQLMPFVDYYSLISWKTLAICIFGTEVDSAKFIMKTDDAAFVRVDEVLLSLSMTNNTRGLIYGLINSDSQPIRNPDSKWYISYEEWPEEKYPPWAHGPGYIVSRDIAESVGKLFKEGNLKMFKLEDVAMGIWIAELTKHGLEPHYENDGRIISDGCKDGYVVAHYQSPAEMTCLWRKYQETKRSLCCREW
# B2: GALT1 615 (Arabidopsis thaliana), Q8L7F9 (protein)
# chain: DPMRGSHHHHHHGMASMTGGQQMGRDLYDDDDKSRLQKPYITAAASVVVTPNTTLPMEWLRITLPDFMKEARNTQEAISGDDIAVVSGLFVEQNVSKEEREPLLTWNRLESLVDNAQSLVNGVDAIKEAGIVWESLVSAVEAKKLVDVNENQTRKGKEELCPQFLSKMNATEADGSSLKLQIPCGLTQGSSITVIGIPDGLVGSFRIDLTGQPLPGEPDPPIIVHYNVRLLGDKSTEDPVIVQNSWTASQDWGAEERCPKFDPDMNKKVDDLDECNKMVGGEINRTSSTSLQSNTSRGVPVAREASKHEKYFPFKQGFLSVATLRVGTEGMQMTVDGKHITSFAFRDTLEPWLVSEIRITGDFRLISILA
# Legend:
# Assay in all cases: glycan array binding signal (z-score within array); higher = stronger binding
# Settings in all cases: glycan notation: IUPAC condensed, linker removed
# [1] = biological target: Fuc(a1-2)Gal(b1-3)GalNAc(b1-3)Gal
# Summary of the method: (§1)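 Columns mapping to the same glycan were averaged after glycan names were converted to IUPAC-condensed notation. The data come from 3228 arrays in the Consortium for Functional Glycomics database, limited to those with an available protein sequence. Binding is reported as a within-array Z-score averaged across arrays of one protein sequence and across linkers.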
# [2] = biological target: Fuc(a1-2)Gal(b1-4)GlcNAc(b1-3)Gal(b1-4)GlcNAc(b1-3)Gal(b1-4)GlcNAc
# Summary of the method: as §1
# [3] = biological target: Fuc(a1-2)Gal(b1-4)[Fuc(a1-3)]GlcNAc
# Summary of the method: as §1
# [4] = biological target: Fuc(a1-2)Gal(b1-4)[Fuc(a1-3)]GlcNAc(b1-3)Gal(b1-4)[Fuc(a1-3)]GlcNAc
# Summary of the method: as §1
# [5] = biological target: Fuc(a1-2)[Gal(a1-3)]Gal(b1-3)GlcNAc
# Summary of the method: as §1
# [6] = biological target: Fuc(a1-3)[Gal(b1-4)]GlcNAc(b1-2)Man(a1-3)[Fuc(a1-3)[Gal(b1-4)]GlcNAc(b1-2)Man(a1-6)]Man(b1-4)GlcNAc(b1-4)GlcNAc
# Summary of the method: as §1
# [7] = biological target: Fuc(a1-3)[Neu5Ac(a2-3)]Gal(b1-4)GlcNAc(b1-3)GalNAc
# Summary of the method: as §1
# [8] = biological target: Gal(b1-3)GalNAc(a1-3)[Fuc(a1-2)]Gal(b1-4)GlcNAc
# Summary of the method: as §1
# [9] = biological target: Gal(b1-3)[Fuc(a1-4)]GlcNAc(b1-2)Man(a1-3)[Gal(b1-3)[Fuc(a1-4)]GlcNAc(b1-2)Man(a1-6)]Man(b1-4)GlcNAc(b1-4)[Fuc(a1-6)]GlcNAc
# Summary of the method: as §1
# [10] = biological target: Gal(b1-4)GlcNAc(b1-3)GalNAc
# Summary of the method: as §1
# [11] = biological target: Gal(b1-4)GlcNAc(b1-6)GalNAc
# Summary of the method: as §1
# [12] = biological target: Gal3S(b1-3)[Fuc(a1-4)]GlcNAc
# Summary of the method: as §1
# Gal3S(b1-4)GlcNAc = biological target: Gal3S(b1-4)GlcNAc
# Summary of the method: as §1
# [13] = biological target: GlcNAc(a1-4)Gal(b1-4)GlcNAc(b1-3)Gal(b1-4)[Fuc(a1-3)]GlcNAc(b1-3)Gal(b1-4)[Fuc(a1-3)]GlcNAc
# Summary of the method: as §1
# [14] = biological target: GlcNAc(b1-2)Man(a1-3)[GlcNAc(b1-2)Man(a1-6)]Man(b1-4)GlcNAc(b1-4)[Fuc(a1-6)]GlcNAc
# Summary of the method: as §1
# [15] = biological target: GlcNAc(b1-3)Gal(b1-3)GalNAc
# Summary of the method: as §1
# [16] = biological target: Man(a1-2)Man(a1-2)Man(a1-3)Man
# Summary of the method: as §1
# Man(a1-3)[Man(a1-6)]Man = biological target: Man(a1-3)[Man(a1-6)]Man
# Summary of the method: as §1
# [17] = biological target: Man(a1-3)[Man(a1-6)]Man(a1-6)[Man(a1-2)Man(a1-3)]Man(b1-4)GlcNAc(b1-4)GlcNAc
# Summary of the method: as §1
# [18] = biological target: Neu5Ac(a2-3)Gal(b1-3)GalNAc(b1-4)[Neu5Ac(a2-3)]Gal(b1-4)Glc
# Summary of the method: as §1
# [19] = biological target: Neu5Ac(a2-3)Gal(b1-4)GlcNAc(b1-3)GalNAc
# Summary of the method: as §1
# [20] = biological target: Neu5Ac(a2-3)Gal(b1-4)[Fuc(a1-3)]GlcNAc(b1-3)Gal(b1-4)GlcNAc
# Summary of the method: as §1
# [21] = biological target: Neu5Ac(a2-3)Gal(b1-4)[Fuc(a1-3)]GlcNAc6S
# Summary of the method: as §1
# [22] = biological target: Neu5Ac(a2-6)Gal(b1-4)GlcNAc(b1-2)Man(a1-3)[Neu5Ac(a2-6)Gal(b1-4)GlcNAc(b1-2)Man(a1-6)]Man(b1-4)GlcNAc(b1-4)GlcNAc
# Summary of the method: as §1
# [23] = biological target: Neu5Ac(a2-6)Gal(b1-4)GlcNAc(b1-2)Man(a1-6)[Gal(b1-4)GlcNAc(b1-2)Man(a1-3)]Man(b1-4)GlcNAc(b1-4)GlcNAc
# Summary of the method: as §1
# [24] = biological target: Neu5Ac(a2-6)Gal(b1-4)GlcNAc(b1-2)Man(a1-6)[Man(a1-3)]Man(b1-4)GlcNAc(b1-4)GlcNAc
# Summary of the method: as §1
# [25] = biological target: Neu5Ac(a2-6)Gal(b1-4)GlcNAc6S
# Summary of the method: as §1
# Neu5Ac(a2-8)Neu5Ac = biological target: Neu5Ac(a2-8)Neu5Ac
# Summary of the method: as §1
# [26] = biological target: Neu5Ac(a2-8)Neu5Ac(a2-3)[GalNAc(b1-4)]Gal(b1-4)Glc
# Summary of the method: as §1
# [27] = biological target: Neu5Gc(b2-6)Gal(b1-4)GlcNAc
# Summary of the method: as §1
# Fuc(a1-2)Gal(b1-4)GlcNAc = biological target: Fuc(a1-2)Gal(b1-4)GlcNAc
# Summary of the method: as §1
# [28] = biological target: Fuc(a1-2)Gal(b1-4)[Fuc(a1-3)]GlcNAc(b1-3)Gal(b1-4)[Fuc(a1-3)]GlcNAc(b1-3)Gal(b1-4)[Fuc(a1-3)]GlcNAc
# Summary of the method: as §1
# [29] = biological target: Fuc(a1-2)[GalNAc(a1-3)]Gal(b1-4)[Fuc(a1-3)]GlcNAc
# Summary of the method: as §1
# [30] = biological target: Gal(b1-3)GalNAc(b1-4)Gal(b1-4)Glc
# Summary of the method: as §1
# [31] = biological target: Gal(b1-3)GlcNAc(b1-3)Gal(b1-3)GlcNAc
# Summary of the method: as §1
# [32] = biological target: Gal(b1-4)GlcNAc(b1-2)Man(a1-3)Man(b1-4)GlcNAc(b1-4)GlcNAc
# Summary of the method: as §1
# [33] = biological target: Gal(b1-4)GlcNAc(b1-2)Man(a1-3)[Gal(b1-4)GlcNAc(b1-2)Man(a1-6)]Man(b1-4)GlcNAc(b1-4)GlcNAc
# Summary of the method: as §1
# Gal3S(b1-4)GlcNAc6S = biological target: Gal3S(b1-4)GlcNAc6S
# Summary of the method: as §1
# Gal6S(b1-4)GlcNAc6S = biological target: Gal6S(b1-4)GlcNAc6S
# Summary of the method: as §1
# Glc(a1-4)Glc = biological target: Glc(a1-4)Glc
# Summary of the method: as §1
# [34] = biological target: GlcNAc(a1-4)Gal(b1-4)GalNAc
# Summary of the method: as §1
# [35] = biological target: GlcNAc(a1-4)Gal(b1-4)GlcNAc(b1-3)Gal(b1-4)GlcNAc
# Summary of the method: as §1
# GlcNAc(b1-3)GalNAc = biological target: GlcNAc(b1-3)GalNAc
# Summary of the method: as §1
# [36] = biological target: GlcNAc(b1-3)[GlcNAc(b1-6)]Gal(b1-4)GlcNAc
# Summary of the method: as §1
# Kdn(a2-3)Gal(b1-3)GalNAc = biological target: Kdn(a2-3)Gal(b1-3)GalNAc
# Summary of the method: as §1
# [37] = biological target: Man(a1-2)Man(a1-6)[Man(a1-3)]Man(a1-6)[Man(a1-2)Man(a1-2)Man(a1-3)]Man(b1-4)GlcNAc(b1-4)GlcNAc
# Summary of the method: as §1
# [38] = biological target: Neu5Ac(a2-3)Gal(b1-3)GlcNAc6S
# Summary of the method: as §1
# [39] = biological target: Neu5Ac(a2-3)Gal(b1-4)GlcNAc(b1-6)[Neu5Ac(a2-3)Gal(b1-3)]GalNAc
# Summary of the method: as §1
# [40] = biological target: Neu5Ac(a2-3)Gal(b1-4)GlcNAc6S
# Summary of the method: as §1
binder,measurement,setting,value
B1,glycan array binding signal (z-score),[1],1.79
same,glycan array binding signal (z-score),[2],6.73
same,glycan array binding signal (z-score),[3],8.05
same,glycan array binding signal (z-score),[4],-0.068
same,glycan array binding signal (z-score),[5],-0.352
same,glycan array binding signal (z-score),[6],-0.034
same,glycan array binding signal (z-score),[7],-0.012
same,glycan array binding signal (z-score),[8],0.06
same,glycan array binding signal (z-score),[9],-0.152
same,glycan array binding signal (z-score),[10],-0.374
same,glycan array binding signal (z-score),[11],-0.406
same,glycan array binding signal (z-score),[12],-0.223
same,glycan array binding signal (z-score),Gal3S(b1-4)GlcNAc,-0.298
same,glycan array binding signal (z-score),[13],2.05
same,glycan array binding signal (z-score),[14],2.9
same,glycan array binding signal (z-score),[15],1.5
same,glycan array binding signal (z-score),[16],0.15
same,glycan array binding signal (z-score),Man(a1-3)[Man(a1-6)]Man,-0.244
same,glycan array binding signal (z-score),[17],0.404
same,glycan array binding signal (z-score),[18],-0.335
same,glycan array binding signal (z-score),[19],-0.152
same,glycan array binding signal (z-score),[20],0.671
same,glycan array binding signal (z-score),[21],-0.172
same,glycan array binding signal (z-score),[22],0.357
same,glycan array binding signal (z-score),[23],-0.362
same,glycan array binding signal (z-score),[24],-0.139
same,glycan array binding signal (z-score),[25],0.087
same,glycan array binding signal (z-score),Neu5Ac(a2-8)Neu5Ac,-0.221
same,glycan array binding signal (z-score),[26],-0.078
same,glycan array binding signal (z-score),[27],0.041
B2,glycan array binding signal (z-score),[1],8.63
same,glycan array binding signal (z-score),Fuc(a1-2)Gal(b1-4)GlcNAc,-0.374
same,glycan array binding signal (z-score),[3],4.77
same,glycan array binding signal (z-score),[28],1.95
same,glycan array binding signal (z-score),[29],1.82
same,glycan array binding signal (z-score),[30],-0.508
same,glycan array binding signal (z-score),[31],-0.271
same,glycan array binding signal (z-score),[32],-0.484
same,glycan array binding signal (z-score),[33],0.081
same,glycan array binding signal (z-score),[11],-0.439
same,glycan array binding signal (z-score),Gal3S(b1-4)GlcNAc,-0.208
same,glycan array binding signal (z-score),Gal3S(b1-4)GlcNAc6S,-0.044
same,glycan array binding signal (z-score),Gal6S(b1-4)GlcNAc6S,-0.309
same,glycan array binding signal (z-score),Glc(a1-4)Glc,3.74
same,glycan array binding signal (z-score),[34],8
same,glycan array binding signal (z-score),[35],-0.46
same,glycan array binding signal (z-score),[14],6.45
same,glycan array binding signal (z-score),GlcNAc(b1-3)GalNAc,-0.386
same,glycan array binding signal (z-score),[36],-0.348
same,glycan array binding signal (z-score),Kdn(a2-3)Gal(b1-3)GalNAc,-0.772
same,glycan array binding signal (z-score),[37],-0.415
same,glycan array binding signal (z-score),[38],-0.079
same,glycan array binding signal (z-score),[39],-0.225
same,glycan array binding signal (z-score),[40],-0.078
same,glycan array binding signal (z-score),[20],0.904
same,glycan array binding signal (z-score),[27],-0.419
